From PubChem
Cruzain Triton: cruzain (T. cruzi) inhibition with detergent; AID 1478; purified cruzain, Z-FR-AMC fluorescence, 0.01% Triton; Potency, µM, inactives show max response, negative = inhibition, actives largely listed as inhibitors; hit rate 0.43% among 200,000; P25779;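 also: plate controls were neutral wells for no effect and buffer without enzyme for full effect; nearly all actives have a fitted effect of over 40% in size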
Target sequence (P25779 123-467 limits assumed): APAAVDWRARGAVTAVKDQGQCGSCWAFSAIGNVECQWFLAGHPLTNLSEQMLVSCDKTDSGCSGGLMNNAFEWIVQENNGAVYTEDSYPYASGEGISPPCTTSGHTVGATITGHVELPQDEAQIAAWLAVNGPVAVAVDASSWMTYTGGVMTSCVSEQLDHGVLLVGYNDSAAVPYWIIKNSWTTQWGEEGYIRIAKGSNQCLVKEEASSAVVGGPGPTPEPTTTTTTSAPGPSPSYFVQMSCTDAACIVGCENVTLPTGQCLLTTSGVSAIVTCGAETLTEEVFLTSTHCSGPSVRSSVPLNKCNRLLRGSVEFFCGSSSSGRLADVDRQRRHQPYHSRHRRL
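Read-out: AMC fluorescence (360 nm excitation, 450 nm emission), four reads over 2 min, first-to-third difference used. Conditions: cruzain 1.5 nM, Z-FR-AMC 2 uM, pH 5.5 acetate, 5 mM DTT, 0.01% Triton X-100.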
Cruzain inh noDet: cruzain (T. cruzi) inhibition without detergent | P25779 | purified cruzain, Z-FR-AMC fluorescence, no detergent | Potency, µM, without a hit: max response, negative = inhibition, actives largely listed as inhibitors | hit rate 2.3% among 200,000 | AID 1476;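 also: plate controls were enzyme without inhibitor for no effect and buffer without enzyme for full effect; nearly all actives have a fitted effect of over 40% in size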
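Purified cruzain at 1.5 nM, pre-incubated 15 min with compound at room temperature in 100 mM sodium acetate pH 5.5, 5 mM DTT, 0.00005% Triton X-100. Reaction started with 2 uM Z-FR-AMC; AMC fluorescence increase over 60 s gives rate.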
The depositor's hits bear a star; ? = inconclusive. Shown are actives, neighbours in structure and some others; about 2.6% of the full set was active somewhere. Calls follow the shape of the dose curve; as a rule, active = well fitted curve in the direction sought with a large enough effect; inconclusive = small, poorly fitted or top-dose-only effect, or another doubt; inactive = no such curve, though single readings can be large; an effect the other way counts as inactive or inconclusive. Potency is read from the fitted curve at half-maximal effect.

SMILES	Cruzain Triton	Cruzain inh noDet
Oc1cccc(Nc2nc(NCC3CCCO3)c3ccccc3n2)c1 (configuration not stated)	18µM*	13µM*
Cc1cn(C2OC(COC(=O)c3ccccc3)C(OC(=O)c3ccccc3)C2OC(=O)c2ccccc2)c(=O)[nH]c1=O (configuration not stated)	-1%	?
CCN(CC)CCNC(=O)c1cc2c(=O)n(C)c3ccccc3c2n1C	-17%	1%
CCOC(=O)c1c(NC(=O)/C=C/c2ccc3c(c2)OCO3)sc(C)c1C	3%	2%
O=C(CNc1cccc2ccccc12)N/N=C/c1ccc([N+](=O)[O-])cc1	-3%	4%
COc1cccc(-n2c(SCc3ccccc3C)nc3c([nH]c4ccccc43)c2=O)c1	0%	4µM*
O=C(CN1C(=O)C2CCCCN2c2ccc(C(=O)N3CCCC3)cc21)NCc1cccc(F)c1 (configuration not stated)	-2%	-4%
CCc1ccc(N2C(=O)CS(=O)(=O)C23C(=O)N(Cc2ccccc2F)c2ccccc23)cc1 (configuration not stated)	-5%	3.2µM*
CCc1ccc2c(c1)-c1ccccc1S(=O)(=O)N2CC(=O)N1CCCCC1	0%	-1%
C[N+](C)(C)CCC(=O)c1cccc2ccccc12	14µM*	10µM*
COc1ccc(-n2c(SCc3nc(-c4ccc(C)cc4)no3)nnc2-c2ccccc2)cc1	-6%	?
CN(C)c1ccc(/C=C/C(O)=C2/C(=O)N(C)C3(C)CC2c2ccccc2O3)cc1 (configuration not stated)	-9%	20µM*
O=C(/C=C/c1ccco1)NC(=S)Nc1ccccn1	-10%	-7%
Cc1ccc(CNC(=O)CCCn2c(=O)c3ccccc3n(Cc3ccccc3C)c2=O)cc1	0%	9%
CCCCCn1c(=NC(C)=O)c(C#N)cc2c(=O)n3ccccc3nc21	9%	11%
CCn1c(CC(=O)Nc2ccc(C)c(Cl)c2)nnc1SCc1ccc(Cl)c(Cl)c1	5%	13µM*
CCC(=O)Nc1ccc(-c2csc(NNC(C)=O)n2)cc1	-4%	-9%
O=C(N/N=C/c1ccccc1Cl)c1n[nH]c2c1CCCC2	0%	25µM*
CCOc1ccc(CNC(=O)c2cc3c(=O)oc4ccc(C)cc4c3s2)cc1	2%	6%
CSc1cccc(NC(=O)CN2CCN(Cc3ccccc3C)S2(=O)=O)c1	-9%	10%
O=C(Nc1ccc(/C=C/c2nc3ccccc3o2)cc1)c1c(F)cccc1F	-1%	10µM*
CC(=O)c1cccc(NC(=O)C2CCCN(C(=O)c3cnn(-c4ccccc4)c3-n3cccc3)C2)c1 (configuration not stated)	-3%	?
COc1ccccc1NS(=O)(=O)c1ccc(Cl)c(NC(=S)NC(=O)C2CCCC2)c1	-13%	?
CC1=C(C(=O)OCc2ccccc2)C(C2CC2)NC(=O)N1CCCCCC(=O)O (configuration not stated)	-5%	6%
O=C(/C=C\NCC(=O)c1ccccc1)c1ccc(F)cc1	-15%	-23%
SMILES	Cruzain Triton	Cruzain inh noDet
Nc1ccc2c(c1)C/C(=C/c1ccco1)C2=O	-15%	?
Cc1cccc(C(=O)Nc2cc3c(cc2N2CCCCC2)n(C)c(=O)n3C)c1	-2%	5%
O=C(Nc1ccccc1F)c1ccc(CNS(=O)(=O)c2cccc(C(F)(F)F)c2)cc1	3%	?
Cc1cccc(N2CCN(C(=O)c3cc4ccc5cccnc5c4[nH]3)CC2C)c1 (configuration not stated)	-7%	13µM*
C=CCOc1cccc(/C=N/NC(=O)CN(c2cc(Cl)ccc2OC)S(=O)(=O)c2ccc(C)c([N+](=O)[O-])c2)c1	-1%	?
COc1ccc(Nc2cc(C(=O)NCc3cccs3)c3ccccc3n2)cc1	1%	?
C=CCNC(=O)c1ccc(-c2nc(-c3ccc(Cl)c(Cl)c3)cs2)cc1	3%	20µM*
CCc1nnc(NC(=O)CCc2ccc(C)o2)s1	1%	-3%
Cc1cc(NC(=O)CN(c2cccc(C)c2C)S(=O)(=O)c2ccccc2)ccc1Br	-3%	6.3µM*
CC(=O)Nc1ccc(-c2csc(NC(=O)CCCc3cccs3)n2)cc1	-6%	10µM*
COc1ccc(-c2c3c(=O)n(C)c(=O)n(C)c3c3c(-c4ccccc4)nc4ccccc4n23)cc1	-1%	10%
O=C(Nc1ccc(F)cc1F)N1CCc2c(sc3c2CCCC3)C1c1ccc(F)cc1 (configuration not stated)	-1%	1%
CCC(C(=O)Nc1ccc(C(C)=O)cc1)n1c(C)c2cnn(-c3ccccc3)c(=O)c2c1C (configuration not stated)	-8%	?
N#Cc1cccc(-c2cc(-n3ccnc3)ncn2)c1	4%	-1%
CCOC(=O)c1cc(-c2ccc(OC)cc2)n(CCC(=O)Nc2ccc(OC)cc2OC)c1C	-6%	?
COc1ccc(N2CC(NC(=O)c3ccco3)CC2=O)cc1 (configuration not stated)	2%	-11%
CN(C)/C=C(\C=N\OCc1ccc(Cl)cc1Cl)C(=O)Nc1ccc(Cl)c(Cl)c1	-6%	20µM*
N#C/C(=C/c1ccc(N2CCCC2)c([N+](=O)[O-])c1)c1nc2ccccc2[nH]1	-1%	-21%
Cc1cccc(Nc2nnc(-c3ccc(C)c(S(=O)(=O)N4CCN(C)CC4)c3)c3ccccc23)c1	-11%	-12%
COc1ccccc1-c1cc(-c2cc(Cl)ccc2O)n[nH]1	1%	25µM*
CCOC(=O)CSc1nc2cc(C(=O)NCc3ccco3)ccc2c(=O)n1-c1ccc(F)cc1	-1%	10µM*
CCc1ccc2occ(CC(=O)Nc3c(C(=O)c4ccc(F)cc4)oc4ccccc34)c2c1	-1%	-13%
COc1ccccc1-n1c(SCC(=O)Nc2nnc(C)s2)nc2c(c1=O)SCC2	22µM*	-5%
CC(C)Sc1nc2sc3c(c2c(=O)n1Cc1ccccc1)CCCC3	-2%	-4%
Nc1c(C(=O)Nc2ccccc2Cl)nnn1Cc1cccc(Cl)c1	-2%	-10%
SMILES	Cruzain Triton	Cruzain inh noDet
Cc1cc(C)c(S(=O)(=O)NCC(c2ccc(N(C)C)cc2)N2CCc3ccccc32)c(C)c1 (configuration not stated)	-2%	20µM*
Cc1ccccc1-c1nc(CS(=O)(=O)CC(=O)Nc2cccc(C(F)(F)F)c2)c(C)o1	-13%	-1%
Cc1c(-c2cccc(NC(=O)Nc3ccccc3)c2)nc2ncccn12	-6%	18%
Cc1cccc(N2CCN(C(=O)CCS(=O)(=O)c3ccc4c(c3)CC(=O)N4C)CC2C)c1 (configuration not stated)	0%	19%
C/C(=N\NC(=O)c1ccc(CN2CCOCC2)cc1)c1cccc([N+](=O)[O-])c1	1%	-9%
Cc1cc2nc(-c3cc(NC(=O)c4cc5ccccc5o4)ccc3Cl)oc2cc1C	-1%	13µM*
O=c1oc2cc(O)ccc2cc1-c1ccc2c(c1)OCCO2	-4%	-20%
O=C(CCCOc1ccc(Cl)cc1Cl)NNC(=O)c1ccc(NC(=O)c2ccccc2)cc1	-4%	4µM*
O=[N+]([O-])c1cc(/C=N\Nc2nccs2)ccc1O	18µM*	32µM*
CCCC(C)C(=O)Nc1nc(C)c(-c2csc(Nc3ccccc3OC)n2)s1 (configuration not stated)	5%	?
FC(F)(F)c1cccc(N2Cc3ccccc3C2)c1	-4%	-5%
O=c1c2ccccc2nc(SCc2nc(-c3ccccc3)no2)n1-c1ccc(F)cc1	-3%	25µM*
